# Several values for one entry are separate records, joined by “and”; a condition that tells them apart may be missing. Equal entries are not always repeated. Records with an inconclusive call do not appear. Entries that show only a call come without a potency. Some compounds were tested as several samples or in several runs, with calls that do not always agree. Activity calls are given as the source filed them. Unless noted, calls follow the shape of the dose curve; as a rule, active = well fitted curve in the direction sought with a large enough effect in the repeat runs; inconclusive = weak or mixed curves; inactive = no such curve, though single readings can be large; an effect the other way counts as inactive or inconclusive.
# Experiments:
# [1] = qHTS assay to identify small molecule antagonists of the constitutive androstane receptor (CAR) signaling pathway - cell viability counter screen (AID 1224837); also: nearly all actives have a fitted effect of over 45% in size; also: potency is read from the fitted curve at half-maximal effect
# Procedure, shortened: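 Fluorescence from CellTiter-Fluor served as the viability signal. Human hepatoma HepG2 cells stably bearing hCAR and CYP2B6-2.2kb received compound plus CITCO (50 nM final) for 23 hr.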
# [2] = molecular target: Nuclear receptor subfamily 1 group I member 3 (Homo sapiens) (UniProt Q14994); assay: qHTS assay to identify small molecule antagonists of the constitutive androstane receptor (CAR) signaling pathway (AID 1224838);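 also: HepG2 cells stably expressing hCAR with CYP2B6 luciferase reporter stimulated by CITCO; nearly all actives have a fitted effect of over 40% in size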; also: potency is read from the fitted curve at half-maximal effect
# Chain of Nuclear receptor subfamily 1 group I member 3 (Homo sapiens) (Q14994 whole entry, looked up): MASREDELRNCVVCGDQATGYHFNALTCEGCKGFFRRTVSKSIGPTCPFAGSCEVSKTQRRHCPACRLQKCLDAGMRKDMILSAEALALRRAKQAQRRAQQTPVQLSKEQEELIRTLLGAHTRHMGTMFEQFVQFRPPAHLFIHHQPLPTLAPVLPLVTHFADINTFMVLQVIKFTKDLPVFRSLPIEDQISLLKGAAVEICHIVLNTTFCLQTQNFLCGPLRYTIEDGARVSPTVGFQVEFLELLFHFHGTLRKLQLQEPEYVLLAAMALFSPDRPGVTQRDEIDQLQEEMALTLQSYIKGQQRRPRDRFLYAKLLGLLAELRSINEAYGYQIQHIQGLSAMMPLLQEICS
# Procedure, shortened: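 Quantitative HTS in double-stable HepG2-CYP2B6-hCAR cells. After 4 h plating, cells get compound (15 concentrations) and CITCO at 50 nM final, incubate 24 h at 37 C, then ONE-Glo luminescence is read.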
# [3] = molecular target: Nuclear receptor subfamily 1 group I member 3 (Homo sapiens) (UniProt Q14994); assay: qHTS assay to identify small molecule agonists of the constitutive androstane receptor (CAR) signaling pathway (AID 1224839);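 also: HepG2 cells stably carrying human CAR and a CYP2B6 luciferase reporter; nearly all actives have a fitted effect of over 15% in size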
# Procedure, shortened: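 Cells were plated and incubated 4 hrs, then dosed with compounds at 15 concentrations. PK11195 was added to 0.75 uM final. After 24 hrs at 37 C, luciferase luminescence was measured.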
# [4] = qHTS assay to identify small molecule antagonists of the estrogen related receptor signaling pathway with the pleiotropic PPARgamma coactivator (PGC) from Tox21 10K library - cell viability counter screen (AID 1224840; active = well fitted cell-killing curve with a large enough effect in the repeat runs, not every such curve was filed as active; also: nearly all actives have a fitted effect of over 40% in size; also: potency is read from the fitted curve at half-maximal effect)
# Procedure, shortened: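 Compounds in DMSO, alongside positive and negative controls, were pinned onto PGC/ERR cells (2,000 per well). Exposure lasted 17.5 hours at 37 C, followed by a 30-minute CellTiter-Fluor incubation and fluorescence reading.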
# [5] = molecular target: Thyrotropin receptor (Homo sapiens) (UniProt P16473); assay: qHTS assay to identify small molecule agonists of the thyroid stimulating hormone receptor (TSHR) signaling pathway (AID 1224843; calls by dose curve; also: nearly all actives have a fitted effect of over 45% in size)
# Chain of Thyrotropin receptor (Homo sapiens) (P16473 whole entry, looked up): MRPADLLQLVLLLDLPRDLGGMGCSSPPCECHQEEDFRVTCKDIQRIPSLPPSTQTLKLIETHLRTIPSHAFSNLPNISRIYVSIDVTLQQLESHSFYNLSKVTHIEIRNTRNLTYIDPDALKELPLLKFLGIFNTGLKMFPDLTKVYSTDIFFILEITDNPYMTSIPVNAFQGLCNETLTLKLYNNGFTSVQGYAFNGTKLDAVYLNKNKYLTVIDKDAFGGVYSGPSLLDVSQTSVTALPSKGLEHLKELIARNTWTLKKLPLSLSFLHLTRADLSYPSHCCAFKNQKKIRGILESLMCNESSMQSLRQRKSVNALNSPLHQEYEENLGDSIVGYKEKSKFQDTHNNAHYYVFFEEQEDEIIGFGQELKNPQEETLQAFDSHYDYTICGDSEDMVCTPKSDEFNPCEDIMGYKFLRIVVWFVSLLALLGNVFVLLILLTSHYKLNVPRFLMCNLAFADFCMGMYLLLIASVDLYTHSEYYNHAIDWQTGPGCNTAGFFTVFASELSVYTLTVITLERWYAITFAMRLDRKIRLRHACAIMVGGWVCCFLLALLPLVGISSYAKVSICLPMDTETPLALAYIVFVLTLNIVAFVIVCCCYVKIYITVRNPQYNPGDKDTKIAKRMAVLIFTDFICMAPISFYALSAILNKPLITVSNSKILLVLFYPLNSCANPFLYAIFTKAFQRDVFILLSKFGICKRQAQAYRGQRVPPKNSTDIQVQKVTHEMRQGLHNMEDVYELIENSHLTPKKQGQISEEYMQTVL
# Procedure, shortened: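 TSHR-HEK293 cells in agonist mode, 30 min room-temperature step, then cAMP measured by competitive HTRF (cAMP-d2 with anti-cAMP cryptate) after 1 h at room temperature. Tested at 15 concentrations in triplicate.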
# [6] = qHTS assay to identify small molecule agonists of the hypoxia (HIF-1) signaling pathway - cell viability counter screen (AID 1224844; calls by dose curve; also: nearly all actives have a fitted effect of over 50% in size; also: potency is read from the fitted curve at half-maximal effect)
# Procedure, shortened: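 Luminescent ATP content (CellTiter-Glo, 30 min, room temperature) served as the viability measure in HRE-bla ME-180 cells exposed to compounds for 17 hrs in low-serum medium (0.5% dialyzed FBS).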
# [7] = qHTS assay to identify small molecule agonists of H2AX (AID 1224845; active = well fitted activation curve with a large enough effect in the signal ratio in the repeat runs, not every such curve was filed as active; the % refers to the signal ratio)
# Procedure, shortened: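 Wild-type CHO-K1 cells, plated overnight, exposed 3hr at 37C to 15 concentrations (0.76% DMSO final). Lysed, then HTRF anti-pH2AX (S139) cryptate and anti-H2AX-d2 antibodies, 24 hr room temperature; 665/620 nm emission read.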
# [8] = qHTS assay to identify small molecule agonists of the hypoxia (HIF-1) signaling pathway (AID 1224846; active = well fitted activation curve with a large enough effect in the signal ratio in the repeat runs, not every such curve was filed as active; the % refers to the signal ratio)
# Procedure, shortened: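 Measured by blue/green FRET after loading CCF4-AM: beta-lactamase expressed from a hypoxia response element in ME-180 cells. Test agents were delivered in DMSO and left 17 hrs; cells had been plated 5 hrs earlier in low-serum (0.5% dialyzed FBS) medium.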
# [9] = qHTS assay to identify small molecule agonists of H2AX - cell viability counter screen (AID 1224847; calls by dose curve; also: nearly all actives have a fitted effect of over 30% in size; also: potency is read from the fitted curve at half-maximal effect)
# Procedure, shortened: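 Cytotoxicity counter screen in wild-type CHO-K1 cells: a 3 hr compound treatment at 37C across 15 concentrations, followed by CellTiter-Glo luminescence to gauge viable cells.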
# [10] = qHTS RealTime-Glo MT Cell Viability Assay in HepG2 cells - 24 hour (AID 1224867); also: nearly all actives have a fitted effect of over 50% in size; also: potency is read from the fitted curve at half-maximal effect
# Procedure, shortened: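 HepG2 suspension premixed with RealTime-Glo reagents is plated at 600 cells per well and left 5 h at 37 C/5% CO2. Compounds in DMSO then go in, and bioluminescence reflecting viable cell number is recorded over 40 h.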
# [11] = qHTS RealTime-Glo MT Cell Viability Assay in HEK293 cells - 32 hour (AID 1224868); also: nearly all actives have a fitted effect of over 50% in size; also: potency is read from the fitted curve at half-maximal effect
# Procedure, shortened: (§1)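 Reads taken at 0, 8, 16, 24, 32 and 40 h from the same wells. HEK293 cells (600/well) carried RealTime-Glo reagents from seeding, with compound added after a 5 h settle at 37 C.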
# [12] = A CellTox Green Cytotoxicity Assay to monitor cytotoxicity in HEK293 cells - 0 hour (AID 1224869); also: nearly all actives have a fitted effect of over 50% in size
# Procedure, shortened: (§2)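 Each value comes from one timepoint of a single continuous run in which HEK293 cells with CellTox Green were exposed to compound for up to 40 h at 37 C, dye fluorescence rising with cell death.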
# [13] = qHTS RealTime-Glo MT Cell Viability Assay in HepG2 cells - 40 hour (AID 1224870); also: nearly all actives have a fitted effect of over 50% in size; also: potency is read from the fitted curve at half-maximal effect
# Procedure, shortened: (§3)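 HepG2 cells (600/well) mixed with RealTime-Glo MT reagent, settled 5 h at 37 C/5% CO2 before compound addition. Nonlytic NanoLuc luminescence from viable-cell prosubstrate reduction read repeatedly during 40 h treatment at 37 C.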
# [14] = A CellTox Green Cytotoxicity Assay to monitor cytotoxicity in HEK293 cells - 40 hour (AID 1224871); also: nearly all actives have a fitted effect of over 45% in size; also: potency is read from the fitted curve at half-maximal effect
# Procedure, shortened: as §2
# [15] = qHTS RealTime-Glo MT Cell Viability Assay in HEK293 cells - 16 hour (AID 1224872); also: nearly all actives have a fitted effect of over 50% in size; also: potency is read from the fitted curve at half-maximal effect
# Procedure, shortened: as §1
# [16] = qHTS RealTime-Glo MT Cell Viability Assay in HepG2 cells - 8 hour (AID 1224873); also: nearly all actives have a fitted effect of over 55% in size; also: potency is read from the fitted curve at half-maximal effect
# Procedure, shortened: as §3
# [17] = qHTS RealTime-Glo MT Cell Viability Assay in HEK293 cells - 40 hour (AID 1224874); conditions: RealTime-Glo luminescence; max response: stronger effect = lower value; also: nearly all actives have a fitted effect of over 50% in size; also: potency is read from the fitted curve at half-maximal effect
# Procedure, shortened: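 qHTS format; HEK293 cells with NanoLuc/prosubstrate reagent, 37 C/5% CO2 for 5 h pre-dosing; compounds 23 nL in DMSO; luminescence at each time point reflects viable cells.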
# [18] = qHTS assay to identify small molecule agonists of the estrogen related receptor signaling pathway with the pleiotropic PPARgamma coactivator (PGC) from Tox21 10K library (AID 1224842); also: nearly all actives have a fitted effect of over 15% in size
# Procedure, shortened: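 PGC/ERR reporter cell line, 2,000 cells per well, incubated 6 h at 37 C before 23 nL compound in DMSO was added. After 18 h at 37 C, One-Glo luminescence read following 30 min at room temperature.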
# [19] = qHTS assay to identify small molecule antagonists of the estrogen related receptor (ERR) signaling pathway from Tox21 library (AID 1224848); also: nearly all actives have a fitted effect of over 50% in size
# Procedure, shortened: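 ERR reporter cell line (from NTP) seeded 2,000 cells/well, rested 6 h at 37 C/5% CO2, then pin-dosed with compounds in DMSO. After 18 h at 37 C, ONE-Glo added; luminescence read after 30 min at room temperature.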
# [20] = qHTS assay to identify small molecule agonists of the estrogen related receptor (ERR) signaling pathway from Tox21 library (AID 1224849; calls by dose curve; also: nearly all actives have a fitted effect of over 15% in size); conditions: ERR reporter cell line, ONE-Glo luciferase, 18 h
# Procedure, shortened: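 We plated ERR reporter cells, waited 6 h, added compounds in DMSO by pin tool and incubated them 18 h at 37 C. ONE-Glo was then added and luminescence read after 30 min.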
compound,measurement,setting,value
C1CCC(NC2CCCCC2)CC1,Potency,[1],inactive
same,Potency,[2],inactive
same,Potency,[3],inactive
same,Potency,[4],inactive
same,Potency,[5],inactive
same,Potency,[6],inactive
same,Potency,[7],inactive
same,outcome,[8],inactive
same,Potency,[9],inactive
same,Potency,[10],inactive
same,Potency,[11],inactive
same,Potency,[12],inactive
same,Potency,[13],inactive
same,Potency,[14],inactive
same,Potency,[15],inactive
same,Potency,[16],inactive
same,max response,[17],3.03% (inactive) and 3.3% (inactive) and 2.02% (inactive)
CCCCCCCCCCCCCC[P+](CCCCCC)(CCCCCC)CCCCCC,Potency,[1],12.2 µM (active) and 13.8 µM (active)
same,Potency,[4],21.8 µM (active) and 21.9 µM (active)
same,Potency,[5],inactive
same,Potency,[6],11 µM (active) and 17.5 µM (active) and inactive
same,Potency,[7],inactive
same,outcome,[8],inactive
same,Potency,[9],16 µM (active) and 28.6 µM (active) and 4 µM (active)
same,Potency,[10],9.82 µM (active) and 19.7 µM (active) and inactive
same,Potency,[11],3.91 µM (active) and 2.47 µM (active) and 1.95 µM (active)
same,Potency,[12],inactive
same,Potency,[13],11 µM (active) and 22.1 µM (active) and inactive
same,Potency,[14],13.9 µM (active) and 19.7 µM (active)
same,Potency,[15],7.8 µM (active) and 8.78 µM (active)
same,Potency,[16],17.5 µM (active) and 19.7 µM (active) and inactive
same,Potency,[17],2.47 µM (active) and 1.75 µM (active) and 1.23 µM (active)
COCC(=O)N(c1c(C)cccc1C)C(C)C(=O)OC (stereo not given),Potency,[1],inactive
same,Potency,[2],inactive
same,Potency,[3],inactive
same,Potency,[4],inactive
same,Potency,[18],inactive
same,Potency,[5],inactive
same,Potency,[6],inactive
same,Potency,[7],inactive
same,outcome,[8],inactive
same,Potency,[9],inactive
same,Potency,[19],inactive
same,"activity change, positive = activation",[20]; at 42.5 µM (top of the series),5.38% (inactive)
same,"activity change, positive = activation",[20]; at 92.4 µM (top of the series),1.31% (inactive) and 1.04% (inactive)
same,Potency,[10],inactive
same,Potency,[11],inactive
same,Potency,[12],inactive
same,Potency,[13],inactive
same,Potency,[14],inactive
same,Potency,[15],inactive
same,Potency,[16],inactive
same,max response,[17],7.37% (inactive) and 3.62% (inactive) and 0.316% (inactive)
Nc1ccccc1,Potency,[1],inactive
same,Potency,[4],inactive
same,Potency,[5],inactive
same,Potency,[6],inactive
same,Potency,[7],inactive
same,outcome,[8],inactive
same,Potency,[9],inactive
same,Potency,[10],inactive
same,Potency,[11],inactive
same,Potency,[12],inactive
same,Potency,[13],inactive
same,Potency,[14],inactive
same,Potency,[15],inactive
same,Potency,[16],inactive
same,max response,[17],-1.34% (inactive) [middle of 4 runs]
CCCC[n+]1ccccc1C,Potency,[1],inactive
same,Potency,[4],inactive
same,Potency,[6],inactive
same,Potency,[7],inactive
same,outcome,[8],inactive
same,Potency,[9],inactive
same,Potency,[10],inactive
same,Potency,[11],inactive
same,Potency,[12],inactive
same,Potency,[13],inactive
same,Potency,[14],inactive
same,Potency,[15],inactive
same,Potency,[16],inactive
same,max response,[17],0.73% (inactive) [middle of 6 runs]
O=C(O)CC(O)(CC(=O)O)C(=O)O,Potency,[1],inactive
same,Potency,[4],inactive
same,Potency,[6],inactive
same,Potency,[7],inactive
same,Potency,[9],inactive
same,Potency,[10],inactive
same,Potency,[11],inactive
same,Potency,[12],inactive
same,Potency,[13],inactive
same,Potency,[14],inactive
same,Potency,[15],inactive
same,Potency,[16],inactive
same,max response,[17],6.24% (inactive) and 7.96% (inactive) and 3.83% (inactive)
CCCCCCCCCCCCOS(=O)(=O)O,Potency,[1],inactive
same,Potency,[4],inactive
same,Potency,[6],48.3 µM (active) and inactive
same,Potency,[7],inactive
same,outcome,[8],inactive
same,Potency,[9],inactive
same,Potency,[10],inactive
same,Potency,[11],inactive
same,Potency,[12],inactive
same,Potency,[13],inactive
same,Potency,[15],inactive
same,Potency,[16],inactive
CCCCCC[n+]1ccccc1,Potency,[1],inactive
same,Potency,[4],inactive
same,Potency,[6],inactive
same,Potency,[7],inactive
same,outcome,[8],inactive
same,Potency,[9],inactive
same,Potency,[10],inactive
same,Potency,[12],inactive
same,Potency,[13],inactive
same,Potency,[14],inactive
same,Potency,[15],inactive
same,Potency,[16],inactive
same,Potency,[17],27.8 µM (active) [middle of 5 runs]
same,max response,[17],-3.16% (inactive)
O=C(O)C(Cl)Cl,Potency,[1],inactive
same,Potency,[4],inactive
same,Potency,[5],inactive
same,Potency,[6],inactive
same,Potency,[7],inactive
same,outcome,[8],inactive
same,Potency,[9],inactive
same,Potency,[10],inactive
same,Potency,[11],inactive
same,Potency,[12],inactive
same,Potency,[13],inactive
same,Potency,[14],inactive
same,Potency,[15],inactive
same,Potency,[16],inactive
same,max response,[17],5.65% (inactive) [middle of 4 runs]
CC[n+]1ccccc1,Potency,[1],inactive
same,Potency,[4],inactive
same,Potency,[5],inactive
same,Potency,[6],inactive
same,Potency,[7],inactive
same,outcome,[8],inactive
same,Potency,[9],inactive and 1.26 µM (active)
same,Potency,[10],inactive
same,Potency,[11],inactive and 38.6 µM (active)
same,Potency,[12],inactive
same,Potency,[13],inactive and 34.8 µM (active)
same,Potency,[14],inactive
same,Potency,[15],inactive
same,Potency,[16],inactive
same,Potency,[17],21.7 µM (active)
same,max response,[17],9.29% (inactive) [middle of 4 runs]
O=C(O)COc1ccc(Cl)cc1Cl,Potency,[1],inactive
same,Potency,[4],inactive
same,Potency,[6],inactive
same,Potency,[7],inactive
same,outcome,[8],inactive
same,Potency,[9],inactive
same,Potency,[10],inactive
same,Potency,[11],inactive
same,Potency,[12],inactive
same,Potency,[13],inactive
same,Potency,[14],inactive
same,Potency,[15],inactive
same,Potency,[16],inactive
same,max response,[17],5.16% (inactive) [middle of 6 runs]
CCCCCCCCCCCCCCCCn1cc[n+](C)c1,Potency,[2],inactive and 30.9 µM (active) and 27.4 µM (active)
same,Potency,[4],inactive and 61.7 µM (active) and 27.4 µM (active)
same,Potency,[5],inactive
same,Potency,[6],inactive and 49.4 µM (active) and 31 µM (active)
same,Potency,[7],inactive
same,outcome,[8],inactive
same,Potency,[10],inactive and 49.4 µM (active) and 43.8 µM (active)
same,Potency,[12],inactive
same,Potency,[13],inactive and 39.2 µM (active) and 31 µM (active)
same,Potency,[14],inactive and 19.7 µM (active) and 24.6 µM (active)
same,Potency,[15],inactive and 24.8 µM (active) and 24.6 µM (active)
same,Potency,[16],inactive and 49.1 µM (active)
same,Potency,[17],7.93 µM (active) and 4.4 µM (active) and 2.76 µM (active)
same,max response,[17],12.2% (inactive)
